Laboratory results from PubChem BioAssay (EPA / NIEHS).
“And” between values parts separate entries of the source, which are not always exact repeats. Equal entries are not always repeated. Inconclusive results are not listed. Some structures have more than one record in an assay (separate samples or runs), and their calls can disagree. The source made the active and inactive calls. The calls were made as follows, unless noted: active = hit-call score of the fitted dose curve at least 0.9, where 1 is the maximum; inactive = score below 0.9.

What was measured:
[1] = ATG_PBREM_CIS: Attagene CIS-FACTORIAL HepG2 Assay for human Phenobarbital-responsive Enhancer Module (PBREM) (AID 2282955); conditions: HepG2 PBREM cis-reporter, Attagene multiplexed transcription; actives raise or lower the signal
Outline: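 Transfected liver-derived HepG2 cells exposed 24 h; PBREM reporter transcript quantified via RT-PCR and capillary electrophoresis, with activity in either direction referenced to DMSO.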

[2] = target: Paired box protein Pax-6 (Homo sapiens) (UniProt P26367); experiment: ATG_Pax6_CIS: Attagene CIS-FACTORIAL HepG2 Assay for human Paired Box 6 (PAX6) (AID 2282956); conditions: HepG2 CIS-FACTORIAL PAX6 reporter transcription, RNA readout; actives raise or lower the signal
Sequence of Paired box protein Pax-6 (Homo sapiens) (P26367 whole entry, looked up): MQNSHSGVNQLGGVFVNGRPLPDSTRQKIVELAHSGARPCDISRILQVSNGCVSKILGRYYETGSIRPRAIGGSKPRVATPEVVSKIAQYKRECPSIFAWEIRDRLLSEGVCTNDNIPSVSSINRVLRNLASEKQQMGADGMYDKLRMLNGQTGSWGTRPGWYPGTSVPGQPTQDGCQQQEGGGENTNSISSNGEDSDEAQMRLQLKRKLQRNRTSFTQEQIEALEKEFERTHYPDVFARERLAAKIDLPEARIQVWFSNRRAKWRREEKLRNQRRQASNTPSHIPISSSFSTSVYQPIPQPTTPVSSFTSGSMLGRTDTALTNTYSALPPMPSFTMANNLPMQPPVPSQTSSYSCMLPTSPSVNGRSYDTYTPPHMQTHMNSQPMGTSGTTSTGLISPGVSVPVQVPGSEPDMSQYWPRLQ
Outline: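 DMSO-referenced bidirectional fits of reporter mRNA fluorescence; HepG2 with transient cis-promoter MRTUs, 24 h post-dose, RT-PCR plus capillary electrophoresis detection.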

[3] = ATG_PXRE_CIS: Attagene CIS-FACTORIAL HepG2 Assay for human Pregnane X Receptor Element (PXRE) (AID 2282957); conditions: HepG2 Attagene CIS-FACTORIAL PXRE reporter, mRNA; actives raise or lower the signal
Outline: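 Endogenous transcription factor activity in HepG2 was gauged through induction of reporter mRNA driven by a cis-regulating promoter element, sampled 24 h post-treatment. Activity was fitted in both directions against DMSO negative control.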

[4] = ATG_PPRE_CIS: Attagene CIS-FACTORIAL HepG2 Assay for human Peroxisome Proliferator-activated Response Element (PPRE) (AID 2282958); conditions: HepG2 PPRE cis-element reporter, Attagene transcription factor profiling; actives raise or lower the signal
Outline: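 Measured endpoint: PPRE-controlled reporter mRNA, detected by RT-PCR and capillary electrophoresis fluorescence, from transiently transfected HepG2 cells 24 h after dosing. Curves fitted in both directions using DMSO baseline.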

[5] = ATG_RORE_CIS: Attagene CIS-FACTORIAL HepG2 Assay for human RAR-related Orphan Receptor Element (RORE) (AID 2282959); conditions: HepG2 Attagene cis-factorial RORE reporter, mRNA; actives raise or lower the signal
Outline: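 Transiently transfected HepG2 reporter cells were treated 24 h. Reporter transcripts were detected by RT-PCR and capillary electrophoresis, with bidirectional fitting against DMSO.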

[6] = ATG_Sox_CIS: Attagene CIS-FACTORIAL HepG2 Assay for human SRY-box transcription factor (SOX) (AID 2282960); conditions: HepG2 Attagene cis-factorial SOX reporter, mRNA; actives raise or lower the signal
Outline: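 Gain- or loss-of-signal endpoint, fitted bidirectionally with DMSO as negative control. Based on reporter mRNA from transfected HepG2 cells harvested 24 h post-treatment and quantified via RT-PCR and capillary electrophoresis.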

[7] = target: Transcription factor Sp1 (Homo sapiens) (UniProt P08047); experiment: ATG_Sp1_CIS: Attagene CIS-FACTORIAL HepG2 Assay for human Specificity Protein 1 (Sp1) (AID 2282961); conditions: HepG2 Sp1 cis-reporter transcription, actives raise or lower the signal
Sequence of Transcription factor Sp1 (Homo sapiens) (P08047 whole entry, looked up, the tested form may be a part): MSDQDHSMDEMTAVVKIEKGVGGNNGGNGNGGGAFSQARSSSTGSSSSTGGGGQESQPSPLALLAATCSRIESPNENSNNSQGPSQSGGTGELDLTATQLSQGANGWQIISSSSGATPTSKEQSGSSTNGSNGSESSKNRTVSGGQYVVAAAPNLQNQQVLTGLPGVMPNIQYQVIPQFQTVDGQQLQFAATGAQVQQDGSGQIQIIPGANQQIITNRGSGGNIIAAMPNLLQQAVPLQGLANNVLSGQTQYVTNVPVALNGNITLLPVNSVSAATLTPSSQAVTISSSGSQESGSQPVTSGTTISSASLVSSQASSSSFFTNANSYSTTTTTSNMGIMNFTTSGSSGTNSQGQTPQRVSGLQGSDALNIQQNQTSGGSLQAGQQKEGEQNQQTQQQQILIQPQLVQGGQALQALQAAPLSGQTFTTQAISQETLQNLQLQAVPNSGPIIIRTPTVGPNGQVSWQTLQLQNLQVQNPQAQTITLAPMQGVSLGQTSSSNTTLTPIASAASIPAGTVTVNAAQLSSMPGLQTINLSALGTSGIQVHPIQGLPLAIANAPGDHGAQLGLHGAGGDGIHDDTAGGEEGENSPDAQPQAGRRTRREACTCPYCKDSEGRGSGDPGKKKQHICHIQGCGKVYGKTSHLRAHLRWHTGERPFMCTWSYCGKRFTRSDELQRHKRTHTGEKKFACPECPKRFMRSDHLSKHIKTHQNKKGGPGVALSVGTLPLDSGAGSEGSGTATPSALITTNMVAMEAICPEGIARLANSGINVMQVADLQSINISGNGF
Outline: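 Endpoint reflects endogenous Sp1 transcriptional activity, not an exogenous fusion protein: HepG2 cells with transfected cis-regulated reporters, 24 h dosing, RT-PCR/capillary electrophoresis mRNA read-out, DMSO-normalised bidirectional fit.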

[8] = ATG_SREBP_CIS: Attagene CIS-FACTORIAL HepG2 Assay for human Sterol Regulatory Element Binding (SREBP) (AID 2282962); conditions: HepG2 Attagene cis-factorial SREBP reporter, mRNA; actives raise or lower the signal
Outline: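 In this cis-format assay, HepG2 liver cells express reporters controlled by promoter elements responsive to native transcription factors. Exposure lasts 24 h; reporter mRNA fluorescence from capillary electrophoresis gives the signal, fitted bidirectionally against DMSO.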

[9] = target: Signal transducer and activator of transcription 3 (Homo sapiens) (UniProt P40763); experiment: ATG_STAT3_CIS: Attagene CIS-FACTORIAL HepG2 Assay for human Signal Transducer and Activator of Transcription 3 (STAT3) (AID 2282963); conditions: HepG2, Attagene cis-factorial STAT3 reporter transcription; actives raise or lower the signal
Sequence of Signal transducer and activator of transcription 3 (Homo sapiens) (P40763 whole entry, looked up, the tested form may be a part): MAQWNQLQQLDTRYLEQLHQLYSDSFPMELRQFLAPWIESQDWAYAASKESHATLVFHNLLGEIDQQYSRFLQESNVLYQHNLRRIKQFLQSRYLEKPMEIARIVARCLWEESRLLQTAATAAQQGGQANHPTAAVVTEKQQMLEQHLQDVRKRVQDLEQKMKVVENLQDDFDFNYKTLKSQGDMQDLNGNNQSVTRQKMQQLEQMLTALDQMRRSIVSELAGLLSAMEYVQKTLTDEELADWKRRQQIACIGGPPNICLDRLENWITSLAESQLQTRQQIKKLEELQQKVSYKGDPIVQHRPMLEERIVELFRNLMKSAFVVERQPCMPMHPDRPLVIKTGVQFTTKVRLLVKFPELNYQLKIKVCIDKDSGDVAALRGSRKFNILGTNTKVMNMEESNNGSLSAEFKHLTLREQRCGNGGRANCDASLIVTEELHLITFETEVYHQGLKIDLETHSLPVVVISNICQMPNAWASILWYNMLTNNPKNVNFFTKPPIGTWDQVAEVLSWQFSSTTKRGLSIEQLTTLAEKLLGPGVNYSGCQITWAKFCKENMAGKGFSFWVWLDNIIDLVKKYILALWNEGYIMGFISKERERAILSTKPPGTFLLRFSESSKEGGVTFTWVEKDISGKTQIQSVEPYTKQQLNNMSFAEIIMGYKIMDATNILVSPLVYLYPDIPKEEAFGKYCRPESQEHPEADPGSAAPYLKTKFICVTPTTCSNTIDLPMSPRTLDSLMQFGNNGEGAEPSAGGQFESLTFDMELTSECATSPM
Outline: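 Fluorescence intensity of 6-FAM-labelled reporter fragments, separated by capillary electrophoresis after RT-PCR, gave the signal. Cells were HepG2 transfected with cis-element reporter units and treated 24 h; fitting was bidirectional relative to DMSO.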

[10] = ATG_TA_CIS: Attagene CIS-FACTORIAL HepG2 Assay for human TA Basal Promoter (AID 2282964); conditions: HepG2 Attagene CIS-factorial TA basal promoter reporter; actives raise or lower the signal
Outline: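 Steps: transfect HepG2 with MRTUs; dose 24 h; isolate RNA, DNase-treat, reverse-transcribe; PCR and FAM-label reporter cDNA; digest with HpaI 2h at 37 C; run capillary electrophoresis. Activity fitted both directions against DMSO.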

[11] = ATG_TCF_b_cat_CIS: Attagene CIS-FACTORIAL HepG2 Assay for human T-Cell-Factor with beta-catenin (TCF/b-cat) (AID 2282965); conditions: HepG2 TCF/beta-catenin cis-reporter transcription, actives raise or lower the signal
Outline: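 Cells of the HepG2 line carry transiently transfected reporter units whose promoters respond to endogenous factors. Twenty-four hours post-dosing, reporter mRNA induction is measured by fluorescent RT-PCR and capillary electrophoresis, with DMSO as baseline.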

[12] = ATG_TAL_CIS: Attagene CIS-FACTORIAL HepG2 Assay for human TAL Basal Promoter (AID 2282966); conditions: HepG2 Attagene cis-factorial TAL promoter reporter; actives raise or lower the signal;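 also: background control endpoint measuring basal TAL promoter reporter mRNA not a specific factor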
Outline: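 Endogenous transcription-factor activity is sensed in HepG2 cells through transfected cis-promoter reporter constructs. After 24 h dosing, reporter transcripts are quantified by RT-PCR and capillary electrophoresis. Gain or loss of signal is fitted relative to DMSO.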

[13] = ATG_TGFb_CIS: Attagene CIS-FACTORIAL HepG2 Assay for human Transforming Growth Factor (TGF) (AID 2282967); conditions: HepG2 Attagene CIS TGFb reporter, mRNA transcription; actives raise or lower the signal
Outline: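 Cells were dosed for 24 hours, after which total RNA was reverse-transcribed and reporter sequences amplified, labeled and sized by capillary electrophoresis. Activity was fitted in both directions against DMSO.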

[14] = ATG_VDRE_CIS: Attagene CIS-FACTORIAL HepG2 Assay for human Vitamin D Receptor Element (VDRE) (AID 2282968); conditions: HepG2 VDRE cis-reporter transcription, actives raise or lower the signal
Outline: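 Compounds were applied for 24 h to HepG2 cells transfected with promoter-regulated reporter units. Total RNA was reverse-transcribed, and reporter amplicons were fluorescently labelled and sized by capillary electrophoresis.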

[15] = target: Nuclear receptor subfamily 1 group I member 3 (Homo sapiens) (UniProt Q14994); experiment: ATG_CAR_TRANS: Attagene TRANS-FACTORIAL HepG2 Assay for human Constitutive Androstane Receptor (CAR) (AID 2282969; active = hit-call score of the fitted dose curve at least 0.9, where 1 is the maximum;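 also: activators raise reporter mRNA above DMSO so AC50 marks induction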); conditions: HepG2 Attagene TRANS-FACTORIAL CAR reporter
Sequence of Nuclear receptor subfamily 1 group I member 3 (Homo sapiens) (Q14994 whole entry, looked up, the tested form may be a part): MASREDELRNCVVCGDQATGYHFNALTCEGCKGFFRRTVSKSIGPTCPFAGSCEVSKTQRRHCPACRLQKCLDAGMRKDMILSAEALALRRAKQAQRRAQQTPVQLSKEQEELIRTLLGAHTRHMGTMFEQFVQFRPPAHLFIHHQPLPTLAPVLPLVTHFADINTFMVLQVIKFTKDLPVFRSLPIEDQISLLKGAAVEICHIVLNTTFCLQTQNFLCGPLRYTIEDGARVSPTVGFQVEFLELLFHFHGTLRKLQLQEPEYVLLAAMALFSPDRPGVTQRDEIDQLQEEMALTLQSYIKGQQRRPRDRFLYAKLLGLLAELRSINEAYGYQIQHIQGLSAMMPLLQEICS
Outline: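 Transiently transfected HepG2, multiplex TRANS reporters (CAR-Gal4 chimera driving GAL4-UAS reporter). 24 h dosing. Readout: reporter transcript by RT-PCR + capillary electrophoresis, fluorescence intensity; positive direction vs DMSO.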

[16] = target: Estrogen receptor (Homo sapiens) (UniProt P03372); experiment: ATG_ERa_TRANS: Attagene TRANS-FACTORIAL HepG2 Assay for human Estrogen Receptor alpha (ERa) (AID 2282970; active = hit-call score of the fitted dose curve at least 0.9, where 1 is the maximum); conditions: HepG2 Attagene TRANS ERa GAL4 reporter, mRNA
Sequence of Estrogen receptor (Homo sapiens) (P03372 whole entry, looked up, the tested form may be a part): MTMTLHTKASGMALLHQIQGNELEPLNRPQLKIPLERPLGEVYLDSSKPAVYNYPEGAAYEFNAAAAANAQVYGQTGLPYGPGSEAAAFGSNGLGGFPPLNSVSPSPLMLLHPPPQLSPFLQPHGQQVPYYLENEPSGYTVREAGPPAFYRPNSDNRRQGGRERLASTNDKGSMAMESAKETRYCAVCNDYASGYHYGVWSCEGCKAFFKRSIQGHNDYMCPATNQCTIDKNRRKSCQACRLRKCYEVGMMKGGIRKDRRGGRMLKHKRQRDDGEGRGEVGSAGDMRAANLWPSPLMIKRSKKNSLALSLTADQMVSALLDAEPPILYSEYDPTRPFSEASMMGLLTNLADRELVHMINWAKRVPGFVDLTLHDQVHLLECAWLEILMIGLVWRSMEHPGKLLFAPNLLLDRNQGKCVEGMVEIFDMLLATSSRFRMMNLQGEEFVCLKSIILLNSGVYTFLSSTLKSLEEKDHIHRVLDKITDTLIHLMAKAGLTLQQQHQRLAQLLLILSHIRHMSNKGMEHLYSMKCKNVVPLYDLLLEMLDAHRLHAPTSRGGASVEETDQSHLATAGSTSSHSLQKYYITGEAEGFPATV
Outline: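 Transfected HepG2 cells carrying GAL4-UAS-driven reporter units were dosed for 24 hours. Total RNA was reverse-transcribed, reporter sequences PCR-amplified, FAM-labelled, HpaI-digested and resolved by capillary electrophoresis. Increases over DMSO control defined activity.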

[17] = target: Steroid hormone receptor ERR1 (Homo sapiens) (UniProt P11474); experiment: ATG_ERRa_TRANS: Attagene TRANS-FACTORIAL HepG2 Assay for human Estrogen-Related Receptor alpha (ERRa) (AID 2282971; active = hit-call score of the fitted dose curve at least 0.9, where 1 is the maximum); conditions: HepG2 Attagene TRANS reporter, ERRa transactivation
Sequence of Steroid hormone receptor ERR1 (Homo sapiens) (P11474 whole entry, looked up, the tested form may be a part): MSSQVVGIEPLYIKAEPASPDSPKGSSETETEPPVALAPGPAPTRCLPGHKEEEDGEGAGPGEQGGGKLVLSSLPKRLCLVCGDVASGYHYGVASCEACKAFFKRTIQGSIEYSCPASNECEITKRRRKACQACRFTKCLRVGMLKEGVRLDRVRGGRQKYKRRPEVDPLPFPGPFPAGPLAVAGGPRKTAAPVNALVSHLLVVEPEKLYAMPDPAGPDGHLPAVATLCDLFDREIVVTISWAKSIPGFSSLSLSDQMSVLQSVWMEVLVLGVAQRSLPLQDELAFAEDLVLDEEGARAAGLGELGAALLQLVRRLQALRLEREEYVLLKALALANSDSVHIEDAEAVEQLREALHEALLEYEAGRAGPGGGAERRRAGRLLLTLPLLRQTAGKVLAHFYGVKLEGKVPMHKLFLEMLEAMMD
Outline: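 HepG2 cells were transiently transfected with multiple GAL4-UAS reporter units, then dosed with compound for 24 h. Total RNA was reverse-transcribed, reporter cDNA PCR-amplified and fluorescently labelled, and fragments resolved by capillary electrophoresis; induction was compared with DMSO.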

[18] = target: X-box-binding protein 1 (Homo sapiens) (UniProt P17861); experiment: ATG_Xbp1_CIS: Attagene CIS-FACTORIAL HepG2 Assay for human X-box Binding Protein 1 (XBP1) (AID 2282972); conditions: HepG2 XBP1 cis-element reporter, Attagene multiplex; actives raise or lower the signal
Sequence of X-box-binding protein 1 (Homo sapiens) (P17861 whole entry, looked up): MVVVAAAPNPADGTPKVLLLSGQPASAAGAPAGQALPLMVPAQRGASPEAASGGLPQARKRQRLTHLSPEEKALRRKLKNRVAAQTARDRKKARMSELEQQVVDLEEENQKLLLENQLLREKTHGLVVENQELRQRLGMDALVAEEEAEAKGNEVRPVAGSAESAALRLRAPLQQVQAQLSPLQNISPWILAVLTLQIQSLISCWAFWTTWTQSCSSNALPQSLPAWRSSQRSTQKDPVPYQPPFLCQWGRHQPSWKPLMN
Outline: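 Changes in reporter transcript abundance, read by RT-PCR and capillary electrophoresis, reflect endogenous transcription factor activity. Transfected HepG2 cells received compound for 24 hours; DMSO defined baseline for bidirectional analysis.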

[19] = ATG_M_19_TRANS: Attagene TRANS-FACTORIAL HepG2 Assay for M19 Transcription Factor (Internal Marker) (AID 2282974; active = hit-call score of the fitted dose curve at least 0.9, where 1 is the maximum); conditions: HepG2 Attagene TRANS-FACTORIAL M19 internal marker reporter
Outline: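 Using RT-PCR and capillary electrophoresis, reporter mRNA from transiently transfected human HepG2 cells was quantified following 24 h exposure; activity was fitted in the positive direction against DMSO.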

[20] = ATG_Hpa5_TRANS: Attagene TRANS-FACTORIAL HepG2 Assay for human GAL4-Hpa5 Hepatocyte Transcription Factor Basal Promoter (AID 2282975; active = hit-call score of the fitted dose curve at least 0.9, where 1 is the maximum;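 also: hits are increases in reporter mRNA over DMSO baseline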); conditions: HepG2 Attagene GAL4-Hpa5 transcription reporter
Outline: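 Gain-of-signal versus DMSO is fitted for reporter mRNA quantified by RT-PCR and capillary electrophoresis after 24 h exposure. This endpoint is an internal background marker in transiently transfected HepG2 cells carrying GAL4-UAS reporter units.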

Measured: AC50

CCC(O)=C1C(=O)CC(C(=O)O)CC1=O (stereo unspecified)
inactive: [1] | [2] | [3] | [4] | [5] | [6] | [7] | [8] | [9] | [10] | [11] | [12] | [13] | [14] | [15] | [16] | [17] | [18] | [19]

CCOC(=O)NCCOc1ccc(Oc2ccccc2)cc1
inactive: [2] | [6] | [7] | [8] | [9] | [10] | [11] | [12] | [13] | [15] | [17] | [18] | [19] | [20]
active: [1] 50 µM | [3] 10 µM | [4] 8.06 µM | [5] 13.3 µM | [14] 27.4 µM | [16] 13.8 µM

c1ccc(Nc2ccccc2)cc1
active: [3] 64 µM and 37.5 µM | [4] 20.6 µM | [14] 100 µM
inactive: [1] | [2] | [4] | [5] | [6] | [7] | [8] | [9] | [10] | [11] | [12] | [13] | [14] | [15] | [17] | [18] | [20]

COC(=O)c1ccc(CNS(C)(=O)=O)cc1S(=O)(=O)NC(=O)Nc1nc(OC)cc(OC)n1
inactive: [1] | [2] | [3] | [4] | [5] | [6] | [7] | [8] | [9] | [10] | [11] | [12] | [13] | [14] | [15] | [16] | [18]

C[C@]12CC[C@@H]3c4ccc(O)cc4C[C@@H](CCCCCCCCCS(=O)CCCC(F)(F)C(F)(F)F)[C@H]3[C@@H]1CC[C@@H]2O (stereo partly specified)
active: [1] 0.376 µM | [3] 363 nM [middle of 4 runs] | [14] 1 µM and 1.5 µM
inactive: [1] | [2] | [4] | [5] | [6] | [7] | [8] | [9] | [10] | [11] | [12] | [13] | [14] | [16] | [17] | [18] | [19]

N#CSCSc1nc2ccccc2s1
inactive: [1] | [2] | [3] | [4] | [5] | [6] | [7] | [8] | [9] | [10] | [11] | [12] | [13] | [14] | [15] | [16] | [18] | [20]
active: [2] 11.1 µM | [3] 3.49 µM | [4] 2.81 µM | [7] 17.8 µM | [11] 1.99 µM | [13] 1.52 µM | [18] 14.3 µM
